From PubChem BioAssay (NCATS) come the findings set out here.

The target in experiment [1] is Lysosomal acid glucosylceramidase (Homo sapiens) (UniProt P04062). Kind of experiment: Glucocerebrosidase-p2 (AID 348; in the data active = potency below about 10 µM; note: potency is the fitted concentration of half-maximal effect). The following applies: purified GBA, blue fluorogenic substrate, 40 min. The gist of the method: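 Normal human glucocerebrosidase (0.2 nM) with blue fluorogenic substrate (80 uM final) in citrate/phosphate pH 5.9 with 10mM sodium taurocholate, 0.01% tween-20; 40 min RT, NaOH/glycine stop; fluorescence Ex 365/Em 440; AC50 from a titration from 0.6 nM upwards.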
Chain of Lysosomal acid glucosylceramidase (Homo sapiens) (P04062 whole entry, looked up): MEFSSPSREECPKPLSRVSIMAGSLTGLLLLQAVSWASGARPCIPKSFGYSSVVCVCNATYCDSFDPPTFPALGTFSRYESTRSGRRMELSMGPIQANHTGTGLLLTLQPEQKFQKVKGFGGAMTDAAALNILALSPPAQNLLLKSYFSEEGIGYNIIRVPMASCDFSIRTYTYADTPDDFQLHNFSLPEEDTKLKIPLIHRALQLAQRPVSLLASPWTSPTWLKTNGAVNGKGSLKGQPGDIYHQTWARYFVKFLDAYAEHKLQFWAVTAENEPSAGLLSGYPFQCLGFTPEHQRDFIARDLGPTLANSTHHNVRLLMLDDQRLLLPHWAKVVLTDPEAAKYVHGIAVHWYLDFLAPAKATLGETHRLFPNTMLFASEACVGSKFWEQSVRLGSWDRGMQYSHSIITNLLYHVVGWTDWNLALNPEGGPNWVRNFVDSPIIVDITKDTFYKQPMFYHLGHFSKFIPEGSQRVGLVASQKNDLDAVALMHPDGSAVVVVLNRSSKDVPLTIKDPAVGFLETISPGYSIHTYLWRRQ

A short description of experiment [2]: AP1 Signaling Pathway (AID 357). Note: % is set by controls: 0 for no effect and ±100 for the full control effect. The following applies: ME-180 AP-1-bla reporter, EGF-induced, beta-lactamase ratio, 5 h; at 7.69 µM (top of the series) unless noted. The method, boiled down:
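ME-180 cells with beta-lactamase reporter under AP-1 response element, stimulated with EC50 EGF; compounds tested in titration series, 5 h at 37 °C. CCF4 substrate added 2.5 h at room temperature; 460/530 nm emission ratio gave %activity and AC50.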

Experiment [3] is described as follows: NFAT Signaling Pathway (AID 444).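 Note: carbachol stimulus at about its EC50 of 1 µM final; % is set by controls: 0 for no effect and ±100 for the full control effect.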 The conditions noted are these: Jurkat NFAT-bla M1, carbachol, beta-lactamase ratio, 5 h; at 7.69 µM (top of the series) unless noted. The gist of the method:
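Jurkat cells carrying an NFAT-driven β-lactamase reporter and co-transfected muscarinic M1 receptor were treated with compound plus carbachol (1 uM final, an EC50 level) for 5 h at 37 °C. CCF4 loading followed for 1 h at RT; 460/530 nm ratio gave %activity.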

A short description of experiment [4]: Stat Signaling Pathway (AID 446).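 Note: ME-180 cervical cancer cells given 40 pM IL-6 alongside compound; SIE-controlled beta-lactamase reporter measured as 460/530 nm FRET emission ratio; % is set by controls: 0 for no effect and ±100 for the full control effect.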 The conditions noted are these: ME-180 (cervical carcinoma) SIE beta-lactamase reporter, IL-6 stimulated, 5 h; at 7.69 µM (top of the series) unless noted. The method, boiled down: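 Compound effects on IL-6-induced STAT reporter activity were measured in ME-180 cells. After overnight culture, cells were co-treated with 40 pM IL-6 for 5 hrs before beta-lactamase substrate loading at room temperature.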

In experiment [5] the target is Glucocorticoid receptor (Homo sapiens) (UniProt P04150). Kind of experiment: GR-GFP Redistribution (AID 450;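 active = compounds whose dose series gives a full or clear partial fitted curve of increased nuclear translocation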; note: potency is the fitted concentration of half-maximal effect). The conditions noted are these: U2OS GR-GFP nuclear translocation, laser cytometry, 2 h.
Chain of Glucocorticoid receptor (Homo sapiens) (P04150 whole entry, looked up): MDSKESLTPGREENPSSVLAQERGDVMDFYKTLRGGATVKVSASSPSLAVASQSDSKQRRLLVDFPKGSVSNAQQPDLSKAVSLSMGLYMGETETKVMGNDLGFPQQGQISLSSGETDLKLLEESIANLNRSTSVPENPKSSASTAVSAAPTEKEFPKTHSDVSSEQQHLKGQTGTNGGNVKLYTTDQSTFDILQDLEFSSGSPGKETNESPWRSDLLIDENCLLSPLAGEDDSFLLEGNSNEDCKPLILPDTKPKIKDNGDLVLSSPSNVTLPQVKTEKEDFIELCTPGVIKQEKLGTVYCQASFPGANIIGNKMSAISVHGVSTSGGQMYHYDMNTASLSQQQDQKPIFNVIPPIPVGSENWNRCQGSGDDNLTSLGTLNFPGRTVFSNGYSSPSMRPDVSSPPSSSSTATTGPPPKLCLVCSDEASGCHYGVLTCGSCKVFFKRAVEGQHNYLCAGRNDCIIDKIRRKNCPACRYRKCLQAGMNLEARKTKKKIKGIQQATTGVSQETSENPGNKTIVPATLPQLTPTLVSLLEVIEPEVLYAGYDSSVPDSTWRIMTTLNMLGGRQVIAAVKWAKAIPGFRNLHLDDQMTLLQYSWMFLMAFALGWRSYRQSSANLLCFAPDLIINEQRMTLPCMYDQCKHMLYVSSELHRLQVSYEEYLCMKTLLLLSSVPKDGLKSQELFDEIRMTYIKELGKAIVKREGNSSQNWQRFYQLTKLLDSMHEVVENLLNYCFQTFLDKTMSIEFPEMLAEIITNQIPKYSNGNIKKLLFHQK
For experiment [6] the target is unchanged. Kind of experiment: GR-EFC Redistribution (AID 451; calls by dose curve; note: potency is the fitted concentration of half-maximal effect). The conditions noted are these: CHO-K1 GR-EFC translocation, beta-gal luminescence, 2 h. The gist of the method:
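CHO-K1 cells stably expressing nuclear-localized β-gal enzyme acceptor and GR fused C-terminally to the enzyme donor fragment; ligand-driven nuclear translocation restores β-gal by complementation. Compounds titrated up to 46 uM final, 2 h at 37 °C; luminescence read.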

Experiment [7] deals with Mitogen-activated protein kinase 10 (Mus musculus) (UniProt Q61831). Kind of experiment: JNK3 AlphaScreen Assay (AID 530).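 Note: kinase came from lysate of stimulated human HepG2 cells; signal reports phosphorylation of biotinylated GST-cJun 1-79 at Ser73 with 10 µM ATP; % is set by controls: 0 for no effect and ±100 for the full control effect.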 The following applies: JNK3 lysate, c-Jun phosphorylation; series mostly up to 57.1 µM. The gist of the method:
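Biotinylated GST-cJun(1-79) served as substrate for JNK3 in HepG2 lysates stimulated with IL-1beta and TNF-alpha. ATP was 10 uM final, pH 7.6. Ser73 phosphorylation was quantified by AlphaScreen (680 nm excitation).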
For orientation: In Alpha technology, singlet oxygen from a donor bead excites a nearby acceptor bead.

The target of experiment [8] is 3',5'-cyclic-AMP phosphodiesterase 4B (Homo sapiens) (UniProt Q07343). Briefly: qHTS Assay for Inhibitors of PDE-IV (AID 607; active = well fitted activation curve with a large enough effect in the main read-out, with a control signal flat, not every such curve was filed as active; note: % of control where 0% means no effect). The following applies: HEK293 ACTOne CNG channel cells, membrane potential fluorescence; series mostly up to 22.9 µM. The gist of the method: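 ACTOne HEK293 cells carry a modified cAMP-gated CNG channel and express endogenous PDE4; plated 1000 cells/well, compounds up to 22.9 uM final. Membrane-potential dye fluorescence (ex 535/em 590) was read; parental cells received 10 uM forskolin + 100 uM RO 20-1724.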
Chain of 3',5'-cyclic-AMP phosphodiesterase 4B (Homo sapiens) (Q07343 whole entry, looked up): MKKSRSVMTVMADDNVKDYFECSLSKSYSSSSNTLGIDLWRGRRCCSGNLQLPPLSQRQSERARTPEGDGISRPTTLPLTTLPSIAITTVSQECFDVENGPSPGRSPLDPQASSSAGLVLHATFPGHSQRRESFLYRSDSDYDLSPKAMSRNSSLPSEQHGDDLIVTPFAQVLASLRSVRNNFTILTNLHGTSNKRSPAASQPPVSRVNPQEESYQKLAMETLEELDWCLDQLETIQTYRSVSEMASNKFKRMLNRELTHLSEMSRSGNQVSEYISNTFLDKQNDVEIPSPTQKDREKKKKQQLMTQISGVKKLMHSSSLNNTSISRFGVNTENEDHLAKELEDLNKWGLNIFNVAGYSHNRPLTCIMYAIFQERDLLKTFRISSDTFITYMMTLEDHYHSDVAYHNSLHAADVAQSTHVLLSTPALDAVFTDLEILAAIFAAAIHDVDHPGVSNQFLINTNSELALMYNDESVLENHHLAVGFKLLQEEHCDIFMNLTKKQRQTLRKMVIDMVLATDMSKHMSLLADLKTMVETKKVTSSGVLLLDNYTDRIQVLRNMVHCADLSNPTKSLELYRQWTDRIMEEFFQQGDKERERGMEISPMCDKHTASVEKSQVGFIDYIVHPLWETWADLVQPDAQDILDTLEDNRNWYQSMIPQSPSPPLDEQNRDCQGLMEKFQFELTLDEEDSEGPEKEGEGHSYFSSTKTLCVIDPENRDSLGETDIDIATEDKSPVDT

A short description of experiment [9]: qHTS Assay for Lipid Storage Modulators (AID 1519; calls by dose curve). The following applies: Drosophila S3 cells, BODIPY lipid droplet/cell ratio, laser cytometry, cells loaded with oleic acid; for activity change, negative = inhibition: at 57.5 µM (top of the series). The method, boiled down: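 Cells seeded at 5,000 per well were treated with compounds over a concentration series and loaded with oleic acid (400 uM, as added). Lipid droplet fluorescence (488 nm excitation, 500-530 nm channel) was read by laser-scanning cytometry and normalized to 20 uM Triacsin C.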

Experiment [10] has as its target Dual specificity protein kinase CLK4 (Homo sapiens) (UniProt Q9HAZ1). Briefly: qHTS Assay for Inhibitors of CDC-like Kinase 4 (ADP-FP Assay) (AID 1795; active = well fitted curve in the direction sought with a large enough effect; an effect the other way counts as inactive or inconclusive; note: nearly all actives have a fitted effect of over 60% in size; note: potency is the fitted concentration of half-maximal effect). The following applies: Transcreener ADP fluorescence polarization; series mostly up to 50 µM. The method, boiled down: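 Kinase activity was followed as ADP output, converted from fluorescence polarization with a calibration curve. Reactions ran one hour at low ATP (1 uM) with RS peptide substrate.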
A general note: In qHTS, concentration-response curves come from the screen itself.

Experiment [11] addresses Ubiquitin carboxyl-terminal hydrolase 1 (Homo sapiens) (UniProt O94782). Kind of experiment: Inhibitors of USP1/UAF1: Pilot qHTS (AID 504865; active = well fitted curve in the direction sought with a large enough effect; an effect the other way counts as inactive or inconclusive;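 note: rhodamine fluorescence freed from ubiquitin-rhodamine substrate followed over time; top concentration of the series differs between compounds; % is set by controls: 0 for no effect and ±100 for the full control effect; nearly all actives have a fitted effect of over 35% in size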). The following applies: purified USP1/UAF1, Ub-rhodamine cleavage fluorescence; series mostly up to 54.9 µM. The gist of the method: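 Enzyme-free wells gave the negative control, while test wells held 1nM USP1/UAF1 preincubated with compound for 15 min at room temperature. Ub-Rho at 150nM final started the reaction, and fluorescence at 480/540 nm was recorded kinetically.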

A short description of experiment [12]: Primary qHTS for small molecule stabilizers of the endoplasmic reticulum resident proteome: Secreted ER Calcium Modulated Protein (SERCaMP) assay (AID 1508630; active = well fitted curve in the direction sought with a large enough effect; an effect the other way counts as inactive or inconclusive; note: % is set by controls: 0 for no effect and ±100 for the full control effect). The following applies: SH-SY5Y GLuc-SERCaMP (Gaussia luciferase released on ER calcium loss) secretion, thapsigargin, luminescence; series mostly up to 38.4 µM. The gist of the method: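 The SH-SY5Y reporter protocol was run at 3 concentrations up to 38.3 uM (primary) or 11 concentrations (follow-up): 16 h compound, 100 nM thapsigargin for 4 h, then extracellular luciferase luminescence.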

In experiment [13] the target is Cytochrome P450 1A2 (Homo sapiens) (UniProt P05177). Briefly: p450-cyp1a2 (AID 410; calls by dose curve; note: potency is the fitted concentration of half-maximal effect). The conditions noted are these: recombinant CYP1A2, luciferin-ME demethylation, luminescence; series mostly up to 57 µM. The method, boiled down: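 Read-out is luminescence from luciferin produced by CYP1A2 demethylation of Luciferin-ME (100uM, at Km). Detection reagent stopped the 60 min NADPH-dependent reaction; signals were normalized to 57 uM furafylline.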
Chain of Cytochrome P450 1A2 (Homo sapiens) (P05177 whole entry, looked up): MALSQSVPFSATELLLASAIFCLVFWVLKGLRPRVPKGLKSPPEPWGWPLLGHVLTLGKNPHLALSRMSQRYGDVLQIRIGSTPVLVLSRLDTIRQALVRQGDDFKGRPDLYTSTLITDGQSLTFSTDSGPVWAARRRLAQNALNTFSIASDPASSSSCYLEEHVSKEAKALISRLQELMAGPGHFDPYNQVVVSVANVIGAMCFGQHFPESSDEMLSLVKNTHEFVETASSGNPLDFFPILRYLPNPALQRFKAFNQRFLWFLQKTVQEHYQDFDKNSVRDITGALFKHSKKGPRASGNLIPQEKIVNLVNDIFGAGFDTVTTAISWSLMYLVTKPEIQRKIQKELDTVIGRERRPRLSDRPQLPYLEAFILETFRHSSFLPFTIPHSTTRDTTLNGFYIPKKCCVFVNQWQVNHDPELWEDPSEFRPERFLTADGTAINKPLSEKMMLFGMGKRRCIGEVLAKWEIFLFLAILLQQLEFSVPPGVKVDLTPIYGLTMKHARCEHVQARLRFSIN

Experiment [14] deals with Cytochrome P450 3A4 (Homo sapiens) (UniProt P08684). Kind of experiment: qHTS Assay for Activators of Cytochrome P450 3A4 (AID 885; active = well fitted curve in the direction sought with a large enough effect; an effect the other way counts as inactive or inconclusive; note: nearly all actives have a fitted effect of over 65% in size). The conditions noted are these: recombinant CYP3A4, Luciferin-PPXE luminescence, 60 min; series mostly up to 57.1 µM. The method, boiled down: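 CYP3A4 activity: Luciferin-PPXE O-dealkylation, 25uM substrate, 200mM KPO4, RT throughout. Read-out is luciferase luminescence; higher values reflect activation.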
Chain of Cytochrome P450 3A4 (Homo sapiens) (P08684 whole entry, looked up): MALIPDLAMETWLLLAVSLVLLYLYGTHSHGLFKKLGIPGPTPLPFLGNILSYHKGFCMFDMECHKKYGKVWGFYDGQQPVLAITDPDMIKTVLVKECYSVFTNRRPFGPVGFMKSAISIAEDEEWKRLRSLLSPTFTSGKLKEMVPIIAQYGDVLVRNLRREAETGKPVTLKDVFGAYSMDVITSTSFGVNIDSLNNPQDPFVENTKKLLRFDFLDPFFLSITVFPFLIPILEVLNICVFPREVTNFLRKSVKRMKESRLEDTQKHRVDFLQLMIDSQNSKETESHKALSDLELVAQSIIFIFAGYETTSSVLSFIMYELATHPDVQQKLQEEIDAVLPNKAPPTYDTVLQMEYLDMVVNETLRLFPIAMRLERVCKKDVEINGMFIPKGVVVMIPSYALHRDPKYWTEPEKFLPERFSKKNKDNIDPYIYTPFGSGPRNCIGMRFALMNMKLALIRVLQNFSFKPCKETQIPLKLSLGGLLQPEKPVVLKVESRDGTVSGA

Experiment [15] has the same target. Kind of experiment: qHTS Assay for Inhibitors and Substrates of Cytochrome P450 3A4 (AID 884; active = well fitted curve in the direction sought with a large enough effect; an effect the other way counts as inactive or inconclusive; note: potency is the fitted concentration of half-maximal effect; nearly all actives have a fitted effect of over 50% in size). The conditions noted are these: recombinant CYP3A4, Luciferin-PPXE luminescence; series mostly up to 57.1 µM. The method, boiled down:
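Luminescent readout of luciferin produced by CYP3A4 (20 nM) dealkylation of Luciferin-PPXE, 25 uM (its KM). NADPH-driven reaction ran 60 min at RT after 10 min compound preincubation; data scaled to 57 uM ketoconazole as 100% inhibition.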

Experiment [16] deals with Cytochrome P450 2C19 (Homo sapiens) (UniProt P33261). Briefly: qHTS Assay for Inhibitors and Substrates of Cytochrome P450 2C19 (AID 899; active = well fitted curve in the direction sought with a large enough effect; an effect the other way counts as inactive or inconclusive; note: potency is the fitted concentration of half-maximal effect; nearly all actives have a fitted effect of over 60% in size). The following applies: recombinant CYP2C19, luciferin-H EGE luminescence; series mostly up to 57.1 µM. The gist of the method:
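NADPH-dependent conversion of Luciferin-H EGE (10uM, at KM) by 5nM enzyme in 50mM KPO4, 60 min at 37C following 10 min compound preincubation. Stopped with luciferin detection buffer; luminescence read after 20 min.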

The mark [17] stands for this setting: measured here: cell count channel max response.
Where [18] appears, read: measured here: lipid channel max response.

Inconclusive results are not listed. Calls of active or inactive are those of the source. Unless noted, calls come from the whole dose curve; as a rule, active = well fitted curve in either direction with a large enough effect (not every such curve was filed as active); inconclusive = small, poorly fitted or top-dose-only effect, or another doubt; inactive = flat fitted curve, though single readings scatter. Where only a bound is given, the exact number is not on record here.

Chain of Ubiquitin carboxyl-terminal hydrolase 1 (Homo sapiens) (O94782 whole entry, looked up): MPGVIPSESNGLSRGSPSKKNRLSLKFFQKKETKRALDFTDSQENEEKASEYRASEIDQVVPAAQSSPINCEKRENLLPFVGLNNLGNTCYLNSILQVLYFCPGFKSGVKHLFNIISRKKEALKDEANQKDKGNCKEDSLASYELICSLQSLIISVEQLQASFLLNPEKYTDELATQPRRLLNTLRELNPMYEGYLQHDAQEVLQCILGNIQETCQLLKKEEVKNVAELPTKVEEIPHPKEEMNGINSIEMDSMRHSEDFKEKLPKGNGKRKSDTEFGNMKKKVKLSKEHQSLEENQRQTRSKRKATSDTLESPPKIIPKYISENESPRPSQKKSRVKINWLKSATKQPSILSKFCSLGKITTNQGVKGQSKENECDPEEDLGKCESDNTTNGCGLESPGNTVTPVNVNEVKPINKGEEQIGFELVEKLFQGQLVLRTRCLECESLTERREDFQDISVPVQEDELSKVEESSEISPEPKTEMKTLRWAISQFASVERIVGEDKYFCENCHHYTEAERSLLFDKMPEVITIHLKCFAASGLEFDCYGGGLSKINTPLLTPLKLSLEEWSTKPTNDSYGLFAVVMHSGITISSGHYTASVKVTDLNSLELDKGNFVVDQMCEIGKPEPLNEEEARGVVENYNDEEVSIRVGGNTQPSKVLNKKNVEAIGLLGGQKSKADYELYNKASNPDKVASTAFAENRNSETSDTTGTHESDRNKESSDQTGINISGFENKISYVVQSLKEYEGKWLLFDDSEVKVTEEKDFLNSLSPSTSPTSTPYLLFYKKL
Chain of Dual specificity protein kinase CLK4 (Homo sapiens) (Q9HAZ1 whole entry, looked up): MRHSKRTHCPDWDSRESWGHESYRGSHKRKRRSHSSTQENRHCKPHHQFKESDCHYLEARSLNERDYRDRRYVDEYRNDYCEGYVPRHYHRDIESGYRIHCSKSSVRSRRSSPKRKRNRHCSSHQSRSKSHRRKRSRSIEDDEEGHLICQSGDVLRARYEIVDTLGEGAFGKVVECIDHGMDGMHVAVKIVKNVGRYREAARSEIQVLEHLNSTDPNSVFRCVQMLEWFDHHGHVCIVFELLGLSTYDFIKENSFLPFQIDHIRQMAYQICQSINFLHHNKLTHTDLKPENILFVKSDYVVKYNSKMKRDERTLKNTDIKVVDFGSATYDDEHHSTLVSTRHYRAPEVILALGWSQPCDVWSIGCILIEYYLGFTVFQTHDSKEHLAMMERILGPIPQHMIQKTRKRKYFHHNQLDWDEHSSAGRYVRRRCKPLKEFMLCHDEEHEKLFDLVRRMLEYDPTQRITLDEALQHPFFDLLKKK
Chain of Cytochrome P450 2C19 (Homo sapiens) (P33261 whole entry, looked up): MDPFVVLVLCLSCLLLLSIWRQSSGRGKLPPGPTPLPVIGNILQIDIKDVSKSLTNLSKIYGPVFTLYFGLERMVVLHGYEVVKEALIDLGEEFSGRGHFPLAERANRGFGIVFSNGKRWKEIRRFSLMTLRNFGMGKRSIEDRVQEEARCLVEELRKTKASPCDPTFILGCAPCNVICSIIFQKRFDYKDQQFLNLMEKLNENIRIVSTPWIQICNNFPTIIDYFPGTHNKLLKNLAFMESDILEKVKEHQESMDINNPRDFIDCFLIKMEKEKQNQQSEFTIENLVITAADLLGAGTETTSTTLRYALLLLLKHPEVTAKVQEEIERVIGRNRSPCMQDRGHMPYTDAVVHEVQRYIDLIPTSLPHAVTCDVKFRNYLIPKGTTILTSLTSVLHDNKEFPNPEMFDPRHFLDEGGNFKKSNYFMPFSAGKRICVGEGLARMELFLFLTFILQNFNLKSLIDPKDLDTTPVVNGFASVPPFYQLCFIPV

For `COc1ccc(-n2c(=O)cnc3cnc(N4CCN(C)CC4)nc32)cc1`, the Potency in experiment [1] was > 11.4 µM (inactive); in experiment [5], > 9.22 µM (inactive); in [6] it was > 46 µM (inactive). The activity change, negative = inhibition in experiment [2] is -6.82% (inactive); in experiment [3], -9.46% (inactive); in experiment [9], 2.82% (inactive). In addition, in [4], the activity, negative = inhibition was 2.91% (inactive). The outcome in [7] was inactive. Besides, the Potency entry in experiment [8], in [10], in experiment [11] and in experiment [12] was “inactive” in each case. Moreover, the figures for the max response in [9] (setting [17]) and in [9] (setting [18]) were 18.4% and 19.5%, respectively.

Consider `CCNc1ncc2nc(C)c(=O)n(Cc3cccs3)c2n1`, for which the Potency in experiment [1] is > 11.4 µM (inactive); in experiment [13] it was 2 µM (active); in experiment [5], > 9.22 µM (inactive); in experiment [6], > 46 µM (inactive). Also, the values for the activity change, negative = inhibition in experiment [2], in [3] and in experiment [9] were 19% (inactive), -12.9% (inactive) and 6.19% (inactive), respectively. For the same compound, the activity, negative = inhibition in [4] was -7.43% (inactive). Moreover, in experiment [7], the outcome was inactive. In addition, the Potency entry in experiment [14], in experiment [10], in experiment [11] and in experiment [12] was “inactive” in each case. For the same compound, the figures for the max response in experiment [9] (setting [17]) and in experiment [9] (setting [18]) were -9.24% and -5.88%, respectively.

Turning to `CN(C)c1ncc2ncc(=O)n(C3CC3)c2n1`, the Potency in experiment [1] is > 11.4 µM (inactive); in experiment [13], 3.16 µM (active); in [6] it was > 46 µM (inactive). Further, the activity change, negative = inhibition in experiment [2] was 0.558% (inactive); in experiment [3], -1.2% (inactive); in [9] it was 7.21% (inactive). In experiment [4], the activity, negative = inhibition was -11.1% (inactive). In addition, the call in experiment [7] was inactive. The Potency result in experiment [8], in experiment [10], in experiment [11] and in [12] was “inactive” throughout. The figures for the max response in experiment [9] (setting [17]) and in [9] (setting [18]) were 15.8% and 22.4%, respectively.

On to `CC(=O)NCCNc1cc(-c2ccccc2C)ncn1`, for which the Potency in [1] is > 11.4 µM (inactive); in experiment [13], 15.8 µM (active); in experiment [5], > 46 µM (inactive); in [6], > 46 µM (inactive). In addition, the activity change, negative = inhibition in experiment [2] was 12% (inactive); in experiment [9] it was 3.34% (inactive). Moreover, the activity, negative = inhibition in experiment [4] was 16.5% (inactive). Besides, the result in experiment [7] was inactive. Moreover, the Potency entry in [8], in experiment [10], in experiment [11] and in experiment [12] was “inactive” in each case. Also, the max response in experiment [9] (setting [17]) was found to be 16.2%; in experiment [9] (setting [18]), 17.3%.

As for `CNc1ncnc2ccc(-c3ccccc3C)cc12`, the Potency in [1] was > 11.4 µM (inactive); in experiment [5], > 46 µM (inactive); in experiment [6], > 46 µM (inactive); in experiment [10], 8.91 µM (active). For the same compound, the activity change, negative = inhibition was -4.22% (inactive) in experiment [2], 3.06% (inactive) in experiment [3] and -7.2% (inactive) in experiment [9]. Further, the activity, negative = inhibition in experiment [4] is -3.66% (inactive). Further, in experiment [7], the result was inactive. The max response in [9] (setting [17]) was -12.3%; in experiment [9] (setting [18]), -15.2%. Also, the Potency result in experiment [11] and in experiment [12] was “inactive” in each case.

On to `N#Cc1cccc(-c2cncnc2NCc2cccs2)c1`, for which the Potency in [1] is > 11.4 µM (inactive); in experiment [13], 1.58 µM (active); in experiment [5], > 46 µM (inactive); in [6] it was > 46 µM (inactive); in experiment [15], 1.26 µM (active); in experiment [16], 7.94 µM (active). Besides, the results for the activity change, negative = inhibition in experiment [2], in experiment [3] and in [9] were -2.15% (inactive), -0.972% (inactive) and 6.17% (inactive), respectively. Also, the activity, negative = inhibition in experiment [4] was 3.27% (inactive). In addition, in experiment [7], the result was inactive. Further, the Potency result in [14], in experiment [10], in experiment [11] and in [12] was “inactive” in each case. The max response amounted to 15.7% in experiment [9] (setting [17]) and 18.5% in experiment [9] (setting [18]).
